# Hits are enriched below; roughly 7.5% of the tested compounds scored in any of these assays.
# RORg inh: ROR gamma (mouse) transcription inhibition; P51450; AID 2551; 310,000 tested, 5.4% active; Potency, µM (series often up to 53.6 µM), most hits filed as inhibitors; Drosophila S2 Gal4-RORgamma UAS-luciferase reporter, 20 h; also: nearly all actives have a fitted effect of over 60% in size
#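 ROR gamma transcriptional activity was tracked as Gal4-UAS luciferase output in stably transfected Drosophila Schneider cells, with compound added 1 hr before 700 uM copper sulfate induction and a 20 hr ambient-temperature incubation.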
# TSHR antag: human thyrotropin receptor antagonism | P16473 | activity change, negative = inhibition, % at 11.5 µM | TSHR-expressing cells, TSH-stimulated cAMP HTRF, 2 h; stronger effect = lower value | 330,000 tested, 0.2% active;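 active = activity change below a set negative limit, meaning inhibition stronger than a set level, cut at about -70% in these data; inconclusive = activity change between two set negative limits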
#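 Cell-based HTRF cAMP assay; TSHR cells + compound, TSH EC80 (4nM final), 2 h, 37 deg C. Lysis with anti-cAMP cryptate and cAMP-d2, 30 min RT, read 665/620 nm.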
# Gal4-VP16 FLuc: Gal4-VP16 reporter inhibition counter-screen; Drosophila S2 Gal4-VP16 UAS-luciferase, luminescence, 20 h; Potency, µM (highest dose often 53.6 µM), most hits filed as inhibitors; 310,000 tested, 3.5% active; AID 2546;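 also: Gal4-VP16 expression switched on by copper sulfate through the metallothionein promoter; nearly all actives have a fitted effect of over 50% in size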
# ELG1 repair inh: ELG1-dependent DNA repair inhibition; HEK293T ELG1-luciferase reporter, luminescence, 16 h; DNA damage induced by 5-fluorouridine; Potency, µM (highest dose often 46.1 µM), usual class: inhibitors; 330,000 tested, 2.3% active; AID 504467; also: nearly all actives have a fitted effect of over 55% in size
#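 Overnight (16 hr) co-exposure of 2,000 cells/well to 5-fluorouridine and compound at 37 °C preceded detection. Luciferase was quantified via ONE-Glo luminescence; loss of signal denotes inhibition.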
# B2AR arrestin: agonists driving beta-arrestin recruitment to human beta2-adrenergic receptor; P07550; beta-arrestin recruitment to beta2AR, cell-based reporter; AID 492947; Potency, µM (series often up to 46.1 µM), most hits filed as activators; 330,000 tested, 0.02% active; also: nearly all actives have a fitted effect of over 65% in size
# ELG1 FLuc counter: luciferase inhibition in cell-free luciferin readout for ELG1 hits; 350 tested, 3% active; cell-free firefly luciferase luminescence counter-screen, ViewLux; Potency, µM (highest dose often 46.1 µM), hits mostly inhibitors; AID 624247; shares compounds with ELG1 repair inh
# ELG1 Luc conf: confirmation of human ELG1-dependent DNA repair inhibitors | HEK293T ELG1-luciferase levels, luminescence; cells co-treated with 5-fluorouridine | Potency, µM (titrated, usually from 46.1 µM), usual class: inhibitors | shares compounds with ELG1 repair inh | AID 624248 | 670 tested, 68% active; also: nearly all actives have a fitted effect of over 55% in size
# ELG1 MMS Luc: MMS-stimulated human ELG1 repair inhibition, confirmed | shares compounds with ELG1 repair inh | HEK293T luciferase-tagged ELG1 level, MMS stimulated | Potency, µM (titrated, usually from 46.1 µM), actives largely listed as inhibitors | 670 tested, 53% active | AID 624249; also: nearly all actives have a fitted effect of over 60% in size
# ELG1 5-FU: confirmation of ELG1 repair inhibitors: viability with 5FU | shares compounds with ELG1 repair inh | Potency, µM (highest dose often 46.1 µM), most hits filed as cytotoxic | 670 tested, under 10 active | cell viability with 5-FU, ELG1-dependent repair;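 also: ELG1-luc HEK293T cells cotreated with 5-fluorouridine at 10 µM final; viability measured 16 h after compound addition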
# ELG1 MMS viab: confirmation of ELG1 repair inhibitors: viability with MMS; shares compounds with ELG1 repair inh; Potency, µM (doses to about 46.1 µM), hits mostly cytotoxic; 670 tested, 33% active; Cell viability with MMS, ELG1-dependent DNA repair;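 also: ELG1-luc HEK293T cells co-treated with 10 µM MMS; viability read 16 h after compound addition; nearly all actives have a fitted effect of over 60% in size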
# ELG1 unstim viab: unstimulated viability counter-screen for ELG1 repair hits; shares compounds with ELG1 repair inh; cell viability counter-screen, unstimulated, luminescence; Potency, µM (highest dose often 45.9 µM), hits mostly cytotoxic; 900 tested, 8% active;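 also: compound exposure lasted 16 hours before reading; nearly all actives have a fitted effect of over 55% in size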
# FLuc biochem: inhibits purified firefly luciferase, counter-screen for ELG1 hits. 350 tested, 10% active. purified firefly luciferase, luminescence counter-screen. shares compounds with ELG1 repair inh. AID 624253. Potency, µM (doses to about 57.5 µM), hits mostly inhibitors
# Hits are given with their value; . = inactive; ? = inconclusive; / = no result shown; [ ] = another dose, or the depositor's remark. Unless noted, calls follow the shape of the dose curve; as a rule, active = well fitted curve in the direction sought with a large enough effect; inconclusive = small, poorly fitted or top-dose-only effect, or another doubt; inactive = no such curve, though single readings can be large; an effect the other way counts as inactive or inconclusive.
SMILES,RORg inh,TSHR antag,Gal4-VP16 FLuc,ELG1 repair inh,B2AR arrestin,ELG1 FLuc counter,ELG1 Luc conf,ELG1 MMS Luc,ELG1 5-FU,ELG1 MMS viab,ELG1 unstim viab,FLuc biochem
O=C(Nc1ccc(N2CCOCC2)c(Cl)c1)c1c(F)c(F)c(F)c(F)c1F,.,.,?,.,.,/,/,/,/,/,/,/
CCCn1c(N2CCN(CC(=O)c3c(C)n(C)c4ccccc34)CC2)nc2c1c(=O)[nH]c(=O)n2C,.,.,.,7.3µM,.,.,3.2µM,?,?,.,.,.
CC(NC(=O)Cc1ccccc1)C(c1ccccc1)N1CCOCC1 (stereo not given),.,.,.,.,.,/,/,/,/,/,/,/
CCOC(=O)CC(NC(=O)Cc1cccs1)c1ccccc1Cl (stereo not given),.,.,.,.,.,/,/,/,/,/,/,/
O=C(O)C1CC=CC2CCN(C3CC3)C(=O)C21 (stereo not given),.,/,.,/,/,/,/,/,/,/,/,/
COc1cc(NC(=O)C2CCC(CNc3c(N4CCCCC4)c(=O)c3=O)CC2)cc(OC)c1 (stereo not given),.,.,.,?,.,.,11.2µM,.,?,.,?,.
COCc1ccc(-c2c(-c3cc(OC)cc(OC)c3)oc(=O)c3cc(OC)c(OC)cc23)cc1,/,.,/,0.58µM,.,.,5µM,.,?,.,?,?
O=C(Nc1ccccc1)c1nc[nH]c1C(=O)NCCCNC(=O)c1[nH]cnc1C(=O)Nc1ccccc1,/,.,/,2.91µM,.,/,3.97µM,11.2µM,?,.,.,/
O=c1c2c([nH]c3ccccc13)CCCCCC2,.,.,.,.,.,/,/,/,/,/,/,/
CC(C)(C)OC(=O)NCCCCCNC(=O)c1nc[nH]c1C(=O)NCCCCCNC(=O)OC(C)(C)C,/,.,/,2.59µM,.,/,6.28µM,14.1µM,?,28.1µM,15.8µM,/
CN(C)c1ccc(N=Nc2ccc(/C=C/c3ccnc4ccccc34)cc2)cc1,/,/,/,/,/,/,/,/,/,/,?,/
CCOc1ccc(-n2c(-c3ccccc3)nnc2-c2ccccc2)cc1,.,.,.,.,.,/,/,/,/,/,/,/
O=C(Nc1ccc(F)cc1)C1CCC(CNc2c(N3CCCCC3)c(=O)c2=O)CC1 (stereo not given),.,.,.,.,.,.,?,.,.,.,.,.
CC/C=C\C/C=C\C/C=C\C/C=C\C/C=C\C/C=C\CCC(=O)NCCO,.,/,.,/,/,/,/,/,/,/,/,/
Cc1cc(C(=O)N/N=C/c2ccc(C)s2)n[nH]1,.,.,.,?,.,/,/,/,/,/,/,/
Cn1nc(CC(=O)Nc2ccc3c(c2)CCC3)c2ccccc2c1=O,?,.,?,0.52µM,.,.,?,0.71µM,.,0.89µM,?,.
CC1(C)Cc2c(C#N)c(SCc3ccccc3)nc(N3CCOCC3)c2CO1,.,.,.,2.31µM,.,/,2.23µM,.,?,.,.,/
CN(Cc1ccco1)c1ncnc2ccc(-c3cccc(NS(C)(=O)=O)c3)cc12,?,/,.,/,/,/,/,/,/,/,/,/

# Screens deposited in PubChem by National Center for Advancing Translational Sciences (NCATS).
